Only some compounds are listed: those with a hit (about 0.97% of all), similar ones and a draw of the others.
S1P4 antagonist = blocks the human S1P4 receptor. O95977. S1P4-expressing cells, antagonist mode, reporter read-out. inhibition, % at 4.98 µM. 220,000 compounds, 0.26% hits; in the data active means inhibition above about 29%;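 further: 0% = wells stimulated with agonist and 100% = vehicle wells without agonist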
S1P4 agonist = human S1P4 receptor agonism; O95977; 220,000 compounds, 0.35% hits; activation, % at 4.98 µM; S1P4-expressing cell line, agonist reporter assay; in the data active means activation above about 11%;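 further: 0% = DMSO vehicle and 100% = reference agonist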
S1P3 antag-1 = blocks the human S1P3 receptor; Q99500; CHO S1P3 NFAT-BLA reporter, FRET fluorescence, antagonist mode; inhibition, % at 4.98 µM; 170,000 compounds, 0.27% hits;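 active means inhibition above the plate cutoff, the mean inhibition of test wells on that plate plus 3 SD, cut at about 28% in these data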;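 further: cells challenged with S1P at its EC80 of 0.8 µM; blue over green emission ratio from cleaved BLA substrate after 4 h stimulation; 0% = S1P-stimulated wells and 100% = unstimulated DMSO-only wells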
Target sequence (Q99500 whole entry, looked up): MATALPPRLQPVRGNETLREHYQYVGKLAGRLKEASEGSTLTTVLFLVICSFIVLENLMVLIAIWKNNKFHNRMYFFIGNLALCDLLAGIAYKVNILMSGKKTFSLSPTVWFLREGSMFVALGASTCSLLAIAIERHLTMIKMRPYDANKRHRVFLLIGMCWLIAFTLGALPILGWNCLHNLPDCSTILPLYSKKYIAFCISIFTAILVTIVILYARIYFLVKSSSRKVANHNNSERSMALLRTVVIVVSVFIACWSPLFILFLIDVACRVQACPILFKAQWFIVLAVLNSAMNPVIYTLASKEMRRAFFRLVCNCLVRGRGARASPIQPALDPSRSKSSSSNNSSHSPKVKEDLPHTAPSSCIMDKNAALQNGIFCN
AI-2 QS mod = modulators of Vibrio harveyi AI-2 quorum sensing system | Vibrio harveyi JMH597 AI-2 luminescence/OD600 ratio, 9 h; active compounds read low; strain lacks LuxN and CqsS sensors; 0 = neutral-control median | activity change, % at 7.5 µM | 300,000 compounds, 0.4% hits; in the data active means activity change below about -75%, passing the limit was not always enough; inconclusive means no clear call, values can overlap the other calls;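 further: luminescence divided by OD600 gain over 9 h not by final OD600 alone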
Hsp70 act = Hsp70 transcriptional activation, primary screen. HeLa Hsp70 promoter luciferase reporter, luminescence; scaled: vehicle 0, proteasome-inhibitor control 100%. activation, % at 10 µM. 200,000 compounds, 0.04% hits. AID 1203;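 active means activation above the mean across all tested compounds plus 3 SD, cutoff set per campaign, cut at about 5.5% in these data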;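 further: 100% = MG132 at 30 µM as the positive control and 0% = DMSO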
S1P3 antag-2 = confirmation of human S1P3 receptor antagonists. shares compounds with S1P3 antag-1. CHO S1P3 NFAT-BLA reporter, FRET, antagonist mode. inhibition, % at 4.98 µM. 240 compounds, 30% hits. AID 1429;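 active means inhibition above the hit threshold that was computed for the earlier primary screen, cut at about 30% in these data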;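 further: 0% = S1P-stimulated wells and 100% = unstimulated DMSO-only wells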
The depositor's hits bear a star; ? = inconclusive; . = not tested or not shown.

SMILES | S1P4 antagonist | S1P4 agonist | S1P3 antag-1 | AI-2 QS mod | Hsp70 act | S1P3 antag-2
Cc1[nH]c2ccccc2c1C(=O)C(=O)NCC1CCCO1 (stereo not drawn) | 6 | 1 | 53* | 8 | 0 | -12
O=C(COc1nncc2ccccc12)Nc1c(F)c(F)c(F)c(F)c1F | -13 | 1 | 20 | -6 | 0 | .
C/C(=N/Nc1ccc([N+](=O)[O-])cc1)c1ccc(C)cc1C | 0 | 3 | 33* | 19 | 0 | 22
CNC(=O)CSCc1c(F)cccc1Cl | 1 | -1 | . | 14 | 0 | .
COc1cccc(CN2CC(C(=O)N3CCOCC3)CCC2=O)c1 (stereo not drawn) | . | . | . | 11 | . | .
CCC(=O)Nc1ccc2nc(C)n(CC(=O)Nc3ccccc3)c(=O)c2c1 | 15 | 3 | -19 | 12 | 0 | .
CN(C)c1ccc(NC(=O)CCN2CCN(c3ccccn3)CC2)cc1 | . | . | . | 32 | . | .
CC(=O)Nc1ncc(Cc2cccc(Cl)c2)s1 | 6 | -2 | 28* | 33 | 0 | 5
COc1ccc2[nH]c3c(N4CCc5ccccc5C4)ncnc3c2c1 | 1 | 0 | 31* | 8 | . | 25
CCc1ccc2c(c1)C1(NN=C(c3ccc(C)cc3)S1)C(=O)N2 (stereo not drawn) | 7 | 0 | . | -45 | 0 | .
O=C(NC1CCCC1)c1cc(COc2ccc3ncccc3c2)on1 | -5 | 0 | 35* | 33 | . | 6
COCCNC(=S)N/N=C/c1ccc(-c2ccc([N+](=O)[O-])cc2)o1 | 13 | -1 | 31* | 31 | . | 32*
Cc1c(N=C2N=C(NC(=O)Nc3ccc(Cl)cc3)c3ccccc32)c(=O)n(-c2ccccc2)n1C | -8 | -2 | 40* | 3 | 0 | 4
O=C(CCC1CCCC1)Nc1ccc([N+](=O)[O-])cn1 | 0 | 0 | 32* | 29 | 0 | -2
C/C(=N\Nc1ccc([N+](=O)[O-])cc1)c1cc2ccccc2o1 | 15 | 0 | 54* | 14 | 0 | 55*
COc1ccc(-c2[nH]ncc2N=Nc2cc(C)cc(C)c2)cc1 | -24 | 1 | 38* | 3 | 0 | 12
Cc1nn(-c2ccccc2)c(Cl)c1/C=N/NC(=O)c1ccc(CNc2ccccc2)o1 | -8 | -3 | 28* | 1 | 0 | 19
O=C(CSc1nc(C2CCCCC2)n(-c2ccccc2)n1)NCC(F)(F)F | -11 | -1 | 51* | 29 | 0 | -5
Cc1ccc2cc(/C=N/Nc3nc4ccccc4[nH]3)c(Cl)nc2c1 | 1 | 2 | 46* | 15 | 0 | 8
CCOC(=O)COc1cccc2c(=O)n(CC(=O)NCc3ccccc3)ccc12 | 27 | 1 | 17 | 13 | . | .
C=CCNCC(=O)N1N=C(c2ccc3ccccc3c2)CC1c1ccc(OC)cc1 (stereo not drawn) | 1 | 0 | 31* | 4 | 0 | 2
Cc1cccc2c1NC(=O)/C2=C\C(=O)c1cccs1 | 24 | 1 | . | 13 | 0 | .
Fc1ccc(CNC(=S)Nc2cccc(Cl)c2)cc1 | -1 | -2 | 28* | ? | 0 | 6
O=C(CN1CCCCCC1)Nc1cccc([N+](=O)[O-])c1 | 0 | 5 | 4 | 0 | 0 | .
O=C(Nc1ccc(F)cc1)C(Cc1ccccc1)n1cccc1 (stereo not drawn) | -11 | 1 | 36* | 24 | . | 10
SMILES | S1P4 antagonist | S1P4 agonist | S1P3 antag-1 | AI-2 QS mod | Hsp70 act | S1P3 antag-2
Cc1ccc(NC(=O)C(OC(=O)c2ccc(C=O)cc2)c2ccccc2)cc1Cl (stereo not drawn) | -1 | -1 | 30* | 30 | 0 | 19
Cc1ccc(S(=O)(=O)NCCC(=O)Nc2ccc(C)cc2C(=O)c2ccccc2)cc1 | -3 | -2 | -7 | -7 | 0 | .
COc1ccc(/C=N/Nc2nonc2N)cc1 | 0 | -1 | . | 1 | 0 | .
CCCC(=O)Nc1sc(C(=O)Nc2cccc(N)c2)c(C)c1C(=O)OC | -12 | 1 | 17 | 50 | 0 | .
CCN(CC(=O)NCc1ccc(Cl)cc1)C(=O)CNS(=O)(=O)c1ccc(NC(C)=O)cc1 | . | . | . | 8 | . | .
CC/C(=N\NC(=O)Cc1ccc(Br)cc1)c1cccs1 | . | . | . | 5 | . | .
Cn1c(SCc2ccccc2)nnc1-c1ccc2nonc2c1 | -7 | 1 | 30* | 13 | . | -11
COc1ccc(-c2ocnc2C(=O)NCc2nn(-c3ccccc3)nc2C)cc1 | -18 | 0 | -1 | 36 | . | .
COc1ccc(-n2c(C)cc(/C=N/Nc3nnc(C)n3N)c2C)cc1 | 26 | -3 | 31* | 15 | 0 | -14
O=C(COC(=O)CC1CC2CCC1C2)Nc1ccc(F)cc1 (stereo not drawn) | 2 | -1 | -12 | -14 | 0 | .
O=C(OCc1ccc(Br)cc1)c1ccncc1 | -2 | -1 | -2 | -2 | 0 | .
C=CCNc1nc(-c2ccc([N+](=O)[O-])cc2)cs1 | -9 | 0 | 29* | 4 | 0 | 3
CCOc1ccc(-c2nnc(SCC(=O)Nc3cc(C)on3)o2)cc1 | -31 | -2 | 33* | 5 | 0 | -20
CC1=C/C(=C(\c2cc(C)c(O)c(Br)c2)c2ccccc2S(=O)(=O)O)C=C(Br)C1=O | . | . | . | -64 | . | .
CN1CCN(C(=O)CNc2ccc(C(F)(F)F)cc2[N+](=O)[O-])CC1 | -4 | 1 | 17 | 44 | 0 | .
CC(C)C(=O)N1CCN(c2ccc(NC(=O)c3ccc(Br)o3)cc2)CC1 | -2 | 0 | -18 | 21 | 0 | .
CN(CC(=O)Nc1ccccc1Cl)C(=O)COC(=O)C1CC1 | . | . | . | 12 | . | .
S=c1[nH]nc(Cc2noc3ccccc23)n1-c1ccccc1 | -3 | 1 | -14 | 13 | 0 | .
CCCC(=O)Nc1ccc(Nc2ccccc2)cc1 | -3 | 1 | 101* | -58 | 0 | -7
CC1(C)OC(=O)C(=CNCCc2ccc(O)cc2)C(=O)O1 | -14 | 1 | 28* | 7 | 0 | -19
CCCCN(C(=O)CCSc1ccc(F)cc1)c1c(N)n(Cc2ccccc2)c(=O)[nH]c1=O | . | . | . | 18 | . | .
CCCCCCCCCn1c2c(c(=N)c3c1CCC3)CCCC2 | -15 | 1 | 55* | 18 | 0 | 41*
CCOC(=O)c1[nH]c2ccccc2c1NC(=O)COC | -16 | -2 | 17 | 23 | 0 | .
CCOC(=O)C1CCCN(CCC(=O)Nc2cccc(Cl)c2C)C1 (stereo not drawn) | . | . | . | 0 | . | .
COc1ccc(-c2cc(CS(=O)(=O)c3ccccc3)on2)cc1 | 4 | 0 | -8 | 9 | 0 | .
Cc1ccccc1NC(=O)CSc1nnc2ccc(-c3cccnc3)nn12 | . | . | . | 34 | . | .
Oc1ccc(Cl)cc1CNn1cnnc1 | -1 | 3 | -26 | 30 | 0 | .
O=C1N/C(=C\c2ccc(O)cc2)C(O)=C1C=NCc1ccccc1 | -7 | 0 | 29* | 17 | 0 | 22
COc1ccccc1C(=O)Nc1ccnn1C1CCN(CCCc2ccccc2)CC1 | . | . | . | 13 | . | .
Clc1ccc(C2Nc3cccc4cccc(c34)N2)cc1Cl | . | . | . | -1 | . | .

Bioassay records deposited in PubChem BioAssay by several laboratories.
